Results filed as inconclusive are left out. Calls of active or inactive are those of the source. Unless noted, calls follow the shape of the dose curve; as a rule, active = well fitted curve in either direction with a large enough effect (not every such curve was filed as active); inconclusive = small, poorly fitted or top-dose-only effect, or another doubt; inactive = flat fitted curve, though single readings scatter.
What was measured:
[1] = biological target: Lysosomal acid glucosylceramidase (Homo sapiens) (UniProt P04062); experiment: Glucocerebrosidase-p2 (AID 348; in the data active = potency below about 10 µM; also: potency is read from the fitted curve at half-maximal effect); conditions: purified GBA, blue fluorogenic substrate, 40 min
Lysosomal acid glucosylceramidase (Homo sapiens), sequence (P04062 whole entry, looked up): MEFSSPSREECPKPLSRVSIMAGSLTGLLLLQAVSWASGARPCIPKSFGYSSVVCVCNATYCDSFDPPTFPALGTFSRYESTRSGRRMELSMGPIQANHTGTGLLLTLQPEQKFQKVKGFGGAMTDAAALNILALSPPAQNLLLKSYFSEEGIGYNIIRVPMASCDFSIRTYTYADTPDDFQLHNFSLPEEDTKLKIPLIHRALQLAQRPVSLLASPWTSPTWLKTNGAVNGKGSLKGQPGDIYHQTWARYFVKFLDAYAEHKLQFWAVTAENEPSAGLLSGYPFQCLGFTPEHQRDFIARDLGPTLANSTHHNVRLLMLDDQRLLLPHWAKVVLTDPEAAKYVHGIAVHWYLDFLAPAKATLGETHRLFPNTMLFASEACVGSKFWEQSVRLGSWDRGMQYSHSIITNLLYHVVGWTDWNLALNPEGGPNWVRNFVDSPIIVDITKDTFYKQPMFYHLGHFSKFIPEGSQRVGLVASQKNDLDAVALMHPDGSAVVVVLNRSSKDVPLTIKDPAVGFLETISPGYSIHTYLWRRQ
Procedure, shortened: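 Normal human glucocerebrosidase (0.2 nM) with blue fluorogenic substrate (80 uM final) in citrate/phosphate pH 5.9 with 10mM sodium taurocholate, 0.01% tween-20; 40 min RT, NaOH/glycine stop; fluorescence Ex 365/Em 440; AC50 from a titration from 0.6 nM upwards.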

[2] = AP1 Signaling Pathway (AID 357); conditions: ME-180 AP-1-bla reporter, EGF-induced, beta-lactamase ratio, 5 h; at 7.69 µM (top of the series) unless noted;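 also: ME-180 reporter cells stimulated with EGF at its EC50 level; % is scaled to controls: 0 for no effect and ±100 for the full control effect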
Procedure, shortened: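 Beta-lactamase reporter under AP-1 response element, ME-180 background. Stimulus: EC50 EGF. Compound exposure 5 h, 37 °C. Detection: CCF4, 2.5 h RT, 460/530 nm. Values: AC50 from titration.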

[3] = NFAT Signaling Pathway (AID 444); conditions: Jurkat NFAT-bla M1, carbachol, beta-lactamase ratio, 5 h; at 7.69 µM (top of the series) unless noted;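 also: carbachol stimulus at about its EC50 of 1 µM final; % is scaled to controls: 0 for no effect and ±100 for the full control effect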
Procedure, shortened: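 Read-out: CCF4 FRET ratio (460 nm/530 nm) after 1 h RT dye loading, used for %activity and AC50 from titration series. Cells: Jurkat NFAT-β-lactamase/M1 line, treated with compound plus 1 uM carbachol for 5 h, 37 °C.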

[4] = Stat Signaling Pathway (AID 446); conditions: ME-180 (cervical carcinoma) SIE beta-lactamase reporter, IL-6 stimulated, 5 h; at 7.69 µM (top of the series) unless noted;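 also: ME-180 cervical cancer cells given 40 pM IL-6 alongside compound; SIE-controlled beta-lactamase reporter measured as 460/530 nm FRET emission ratio; % is scaled to controls: 0 for no effect and ±100 for the full control effect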
Procedure, shortened: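 FRET read-out (405 nm excitation, 460/530 nm emission) of a beta-lactamase reporter under a STAT-inducible element in ME-180 cervical carcinoma cells. Cells with compound receive 40 pM IL-6 for 5 h. Values are normalised to AC90 stimulation and AC90 JAK-inhibitor controls.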

[5] = biological target: Glucocorticoid receptor (Homo sapiens) (UniProt P04150); experiment: GR-EFC Redistribution (AID 451; calls by dose curve; also: potency is read from the fitted curve at half-maximal effect); conditions: CHO-K1 GR-EFC translocation, beta-gal luminescence, 2 h
Glucocorticoid receptor (Homo sapiens), sequence (P04150 whole entry, looked up, the tested form may be a part): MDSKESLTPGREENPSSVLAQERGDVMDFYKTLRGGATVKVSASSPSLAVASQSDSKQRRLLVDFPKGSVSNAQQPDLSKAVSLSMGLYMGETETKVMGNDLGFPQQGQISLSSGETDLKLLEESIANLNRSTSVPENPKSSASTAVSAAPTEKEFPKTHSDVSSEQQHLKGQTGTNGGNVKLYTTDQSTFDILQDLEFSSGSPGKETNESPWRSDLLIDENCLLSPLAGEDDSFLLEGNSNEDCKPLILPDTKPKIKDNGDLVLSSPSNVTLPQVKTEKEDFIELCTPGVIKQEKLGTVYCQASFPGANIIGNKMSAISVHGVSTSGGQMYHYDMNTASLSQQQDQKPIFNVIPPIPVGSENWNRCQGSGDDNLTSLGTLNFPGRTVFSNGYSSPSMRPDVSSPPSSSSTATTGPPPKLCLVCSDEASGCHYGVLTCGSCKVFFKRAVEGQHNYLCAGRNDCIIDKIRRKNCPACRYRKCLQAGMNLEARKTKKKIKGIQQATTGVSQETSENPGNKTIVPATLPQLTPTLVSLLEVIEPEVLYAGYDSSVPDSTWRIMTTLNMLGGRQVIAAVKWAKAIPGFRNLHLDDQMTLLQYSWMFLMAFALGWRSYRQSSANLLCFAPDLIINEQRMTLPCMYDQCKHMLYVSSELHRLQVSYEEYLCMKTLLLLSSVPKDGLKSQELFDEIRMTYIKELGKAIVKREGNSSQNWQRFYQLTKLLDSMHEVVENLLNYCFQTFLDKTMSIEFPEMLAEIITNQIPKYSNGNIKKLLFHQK
Procedure, shortened: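 Translocation of GR-ED fusion to nuclear EA restores b-gal, read by luminescence after 1 h room-temperature detection. Engineered CHO-K1 biosensor cells, 1,000/well, exposed 2 h at 37 C to titrations up to 46 uM final.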

[6] = biological target: Mitogen-activated protein kinase 10 (Mus musculus) (UniProt Q61831); experiment: JNK3 AlphaScreen Assay (AID 530); conditions: JNK3 lysate, c-Jun phosphorylation; series mostly up to 57.1 µM;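 also: kinase came from lysate of stimulated human HepG2 cells; signal reports phosphorylation of biotinylated GST-cJun 1-79 at Ser73 with 10 µM ATP; % is scaled to controls: 0 for no effect and ±100 for the full control effect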
Procedure, shortened: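 Kinase buffer: 20 mM Tris-HCl pH 7.6, 10 mM MgCl2, 1 mM DTT, 0.1 mM Na3VO4, 0.01% Tween-20; ATP 10 uM. Substrate biotin-GST-cJun(1-79), enzyme from activated HepG2 lysates. Detection by Ser73 phospho-antibody AlphaScreen.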

[7] = biological target: 3',5'-cyclic-AMP phosphodiesterase 4B (Homo sapiens) (UniProt Q07343); experiment: qHTS Assay for Inhibitors of PDE-IV (AID 607; active = well fitted activation curve with a large enough effect in the main read-out, with a control signal flat, not every such curve was filed as active; also: % of control where 0% means no effect); conditions: HEK293 ACTOne CNG channel cells, membrane potential fluorescence; series mostly up to 22.9 µM
3',5'-cyclic-AMP phosphodiesterase 4B (Homo sapiens), sequence (Q07343 whole entry, looked up): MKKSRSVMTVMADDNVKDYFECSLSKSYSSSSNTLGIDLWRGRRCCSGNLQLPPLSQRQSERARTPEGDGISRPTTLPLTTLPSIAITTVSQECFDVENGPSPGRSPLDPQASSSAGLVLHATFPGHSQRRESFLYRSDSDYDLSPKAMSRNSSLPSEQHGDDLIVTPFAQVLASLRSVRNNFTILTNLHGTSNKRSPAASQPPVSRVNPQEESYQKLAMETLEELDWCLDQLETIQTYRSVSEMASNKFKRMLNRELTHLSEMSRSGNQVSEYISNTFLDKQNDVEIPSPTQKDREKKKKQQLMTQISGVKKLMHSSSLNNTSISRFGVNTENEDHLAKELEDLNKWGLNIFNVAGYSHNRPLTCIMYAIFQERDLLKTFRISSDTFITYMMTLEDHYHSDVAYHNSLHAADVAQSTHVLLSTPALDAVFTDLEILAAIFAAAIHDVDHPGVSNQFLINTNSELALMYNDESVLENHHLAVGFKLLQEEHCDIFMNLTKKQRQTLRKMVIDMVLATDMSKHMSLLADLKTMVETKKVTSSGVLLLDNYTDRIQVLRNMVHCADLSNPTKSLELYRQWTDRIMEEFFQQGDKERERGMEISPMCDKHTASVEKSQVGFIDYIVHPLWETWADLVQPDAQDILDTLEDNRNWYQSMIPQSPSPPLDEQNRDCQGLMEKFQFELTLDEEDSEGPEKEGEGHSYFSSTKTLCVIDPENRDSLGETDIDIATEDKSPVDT
Procedure, shortened: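 Cell-based read-out of cAMP via a modified cyclic nucleotide-gated channel and membrane potential dye (535/590 nm) in HEK293 cells expressing PDE4 endogenously. Compounds tested up to 22.9 uM final; 100 uM RO 20-1724 reference.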

[8] = qHTS Assay for Lipid Storage Modulators (AID 1519; calls by dose curve); conditions: Drosophila S3 cells, BODIPY lipid droplet/cell ratio, laser cytometry, cells loaded with oleic acid; for activity change, negative = inhibition: at 57.5 µM (top of the series)
Procedure, shortened: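 Cells seeded at 5,000 per well were treated with compounds over a concentration series and loaded with oleic acid (400 uM, as added). Lipid droplet fluorescence (488 nm excitation, 500-530 nm channel) was read by laser-scanning cytometry and normalized to 20 uM Triacsin C.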

[9] = Primary qHTS for small molecule stabilizers of the endoplasmic reticulum resident proteome: Secreted ER Calcium Modulated Protein (SERCaMP) assay (AID 1508630; active = well fitted curve in the direction sought with a large enough effect; an effect the other way counts as inactive or inconclusive; also: % is scaled to controls: 0 for no effect and ±100 for the full control effect); conditions: SH-SY5Y GLuc-SERCaMP (Gaussia luciferase released on ER calcium loss) secretion, thapsigargin, luminescence; series mostly up to 38.4 µM
Procedure, shortened: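 The SH-SY5Y reporter protocol was run at 3 concentrations up to 38.3 uM (primary) or 11 concentrations (follow-up): 16 h compound, 100 nM thapsigargin for 4 h, then extracellular luciferase luminescence.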

[10] = biological target: Cytochrome P450 3A4 (Homo sapiens) (UniProt P08684); experiment: qHTS Assay for Activators of Cytochrome P450 3A4 (AID 885; active = well fitted curve in the direction sought with a large enough effect; an effect the other way counts as inactive or inconclusive; also: nearly all actives have a fitted effect of over 65% in size); conditions: recombinant CYP3A4, Luciferin-PPXE luminescence, 60 min; series mostly up to 57.1 µM
Cytochrome P450 3A4 (Homo sapiens), sequence (P08684 whole entry, looked up): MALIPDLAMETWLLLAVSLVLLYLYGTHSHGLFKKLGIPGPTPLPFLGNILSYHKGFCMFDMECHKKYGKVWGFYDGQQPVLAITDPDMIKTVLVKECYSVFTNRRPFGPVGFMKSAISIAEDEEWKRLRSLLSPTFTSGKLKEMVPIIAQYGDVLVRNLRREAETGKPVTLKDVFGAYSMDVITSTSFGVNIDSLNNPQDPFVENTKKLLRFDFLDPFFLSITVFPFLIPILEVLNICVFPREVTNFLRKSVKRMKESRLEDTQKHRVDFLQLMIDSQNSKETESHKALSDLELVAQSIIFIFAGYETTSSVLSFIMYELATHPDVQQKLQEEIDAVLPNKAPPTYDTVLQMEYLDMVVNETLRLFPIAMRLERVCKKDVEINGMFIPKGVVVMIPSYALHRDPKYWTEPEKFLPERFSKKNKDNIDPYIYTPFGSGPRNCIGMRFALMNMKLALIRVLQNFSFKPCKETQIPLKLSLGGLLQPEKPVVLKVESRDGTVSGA
Procedure, shortened: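 Luminescent readout of luciferin formed from 25 uM Luciferin-PPXE (KM level) by 20 nM CYP3A4 in 200 mM KPO4, with 60 min NADPH-driven reaction at room temperature after 10 min compound exposure. Ketoconazole (57 uM) defined 100% inhibition.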

[11] = measured here: cell count channel max response
[12] = measured here: lipid channel max response

| Structure (SMILES) | Potency [1] | activity change, negative = inhibition [2] | activity change, negative = inhibition [3] | activity, negative = inhibition [4] | Potency [5] | Potency [6] | Potency [7] | activity change, negative = inhibition [8] | max response [8, 11] | max response [8, 12] | outcome [9] | Potency [10] |
| --- | --- | --- | --- | --- | --- | --- | --- | --- | --- | --- | --- | --- |
| Cn1cccc1C(=O)N1CCC2(CC1)CN(C(=O)Nc1cccc(F)c1)C2 | > 11.4 µM (inactive) | 5.05% (inactive) | 6.99% (inactive) | -4.36% (inactive) | > 46 µM (inactive) | inactive | inactive | 2.3% (inactive) | -3.47% | 0.81% | inactive | – |
| O=C(c1csnn1)N1CCC[C@@]2(CCN(C(c3ccccc3)c3ccccc3)C2)C1 | > 11.4 µM (inactive) | 8.26% (inactive) | 29.4% (inactive) | 26.4% (inactive) | > 46 µM (inactive) | inactive | inactive | -19.7% (inactive) | -5.14% | -20.5% | inactive | – |
| O=C(Nc1cccc(F)c1)N1CC[C@@]2(CCCN(C(=O)c3ccncc3)C2)C1 | > 11.4 µM (inactive) | -4.21% (inactive) | 9.18% (inactive) | -6.29% (inactive) | > 46 µM (inactive) | inactive | inactive | 5.32% (inactive) | 15.8% | 23.2% | inactive | – |
| Cn1cccc1C(=O)N1CCC2(CCN(C(=O)Nc3cccc(C#N)c3)CC2)CC1 | > 11.4 µM (inactive) | -16.2% (inactive) | 8.67% (inactive) | -3.46% (inactive) | > 46 µM (inactive) | inactive | inactive | 4.21% (inactive) | 4.21% | 11.6% | inactive | – |
| N#Cc1ccc(CN2CC[C@@]3(CCCN(C(=O)c4cccc(F)c4)C3)C2)cc1 | > 11.4 µM (inactive) | -24.8% (inactive) | -12.5% (inactive) | -4.01% (inactive) | > 46 µM (inactive) | inactive | inactive | -0.514% (inactive) | 0.82% | 2.5% | inactive | – |
| c1ccc(-c2cccc(N3CCCC4(CCNCC4)C3)c2)cc1 | > 11.4 µM (inactive) | 11.2% (inactive) | -11% (inactive) | 8.57% (inactive) | > 46 µM (inactive) | inactive | inactive | 2.43% (inactive) | -2.04% | 1.36% | inactive | – |
| CC(=O)N1CCC2(CC1)CN(Cc1cc(C(F)(F)F)cc(C(F)(F)F)c1)C2 | > 11.4 µM (inactive) | 2.68% (inactive) | 13.2% (inactive) | 11% (inactive) | > 46 µM (inactive) | inactive | inactive | 4.71% (inactive) | 20.4% | 27.2% | inactive | – |
| COC(=O)N1CCC[C@@]2(CCN(c3ccccc3)C2)C1 | > 11.4 µM (inactive) | -10.2% (inactive) | -9.75% (inactive) | 7.98% (inactive) | > 46 µM (inactive) | inactive | inactive | -12.5% (inactive) | 14% | -1.29% | inactive | – |
| Cc1noc(C)c1C(=O)N1CCC[C@@]2(CCN(C(=O)Nc3ccccc3)C2)C1 | > 11.4 µM (inactive) | -22.6% (inactive) | 19.8% (inactive) | -2.21% (inactive) | > 46 µM (inactive) | inactive | inactive | 3.24% (inactive) | 3.75% | 7.38% | inactive | inactive |
| CC(C)CN1CC2(CCN(C(=O)c3cnccn3)CC2)C1 | > 11.4 µM (inactive) | -4.93% (inactive) | -25.4% (inactive) | -6.85% (inactive) | > 46 µM (inactive) | inactive | inactive | 3.58% (inactive) | 13.2% | 20.3% | inactive | – |
| O=C(Nc1ccccc1)N1CC[C@@]2(CCCN(C(=O)c3ccncc3)C2)C1 | > 11.4 µM (inactive) | -15.8% (inactive) | -4.67% (inactive) | -5.93% (inactive) | > 46 µM (inactive) | inactive | inactive | 1.5% (inactive) | 13.8% | 15.1% | inactive | inactive |
| O=C(Nc1ccccc1)N1CC[C@@]2(CCCN(C(=O)c3cccc(F)c3)C2)C1 | > 11.4 µM (inactive) | -10.5% (inactive) | -6.63% (inactive) | 4.89% (inactive) | > 46 µM (inactive) | inactive | inactive | 5.88% (inactive) | 19.2% | 27.2% | inactive | inactive |
| COc1ccc(NC(=O)N2CC[C@@]3(CCCN(C(C)=O)C3)C2)cc1 | > 11.4 µM (inactive) | -3.83% (inactive) | 13.8% (inactive) | 6.12% (inactive) | > 46 µM (inactive) | inactive | inactive | 5.28% (inactive) | 4.36% | 12% | inactive | – |
| COCC(=O)N1CCC[C@@]2(CCN(c3ccccn3)C2)C1 | > 11.4 µM (inactive) | -4.6% (inactive) | -11.3% (inactive) | -4.62% (inactive) | > 46 µM (inactive) | inactive | inactive | 2.24% (inactive) | -4.94% | -1.36% | inactive | – |
